High-throughput results (PubChem)
NIH3T3 tox – Cytotoxic Profiling in NIH 3T3 Cell Line of Diverse Libraries Using Quantitative High-Throughput Screening | NIH 3T3 viability, CellTiter-Glo ATP luminescence, 48-72 h | Potency, µM (series often up to 96.7 µM), actives largely listed as inhibitors | 4.3% of 94,000 active; note: nearly all actives have a fitted effect of over 55% in size
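Luminescent ATP readout (CellTiter-Glo, 10 min RT) after 48 or 72 hr compound exposure of NIH 3T3 cells seeded at 400 cells/well in 1536-well format; quantitative HTS.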
HEK cytotox – Cytotoxic Profiling in HEK 293 Cell Line of Diverse Libraries Using Quantitative High-Throughput Screening; HEK 293 viability, ATP luminescence (CellTiter-Glo), 48-72 h; Potency, µM (doses to about 115 µM), usual class: inhibitors; 6.6% of 94,000 active; AID 1345083, 2018; note: nearly all actives have a fitted effect of over 60% in size
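Cytotoxicity was scored by loss of ATP-coupled luminescence (CellTiter-Glo) in HEK 293 cells. Compound treatment ran 48 or 72 hr at 37 degree Celsius, 5% CO2, 95% humidity.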
FLuc inh – Firefly luciferase inhibition profiling of diverse chemical library using quantitative high-throughput screening; Luciferin 4-monooxygenase (Photinus pyralis), P08659; purified P. pyralis luciferase, luminescence, biochemical; 2.5% of 76,000 active; Potency, µM (titrated, usually from 115 µM), usual class: inhibitors; note: nearly all actives have a fitted effect of over 65% in size
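FLuc 10nM, D-luciferin 10uM, ATP 10uM, Mg acetate 10mM, Tris acetate pH 7.5, Tween/BSA; cpd qHTS; enzyme added last; CCD luminescence.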
hNpr1 antagonist – Natriuretic polypeptide receptor (hNpr1) antagonism - Primary qHTS | HEK293 hNpr1 GloSensor cGMP, ANP-stimulated luminescence | Potency, µM (top dose mostly 46.3 µM), actives largely listed as inhibitors | 1.6% of 76,000 active | AID 1347048, 2019; calls by dose curve; note: nearly all actives have a fitted effect of over 60% in size
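Compound pre-incubated 30 min at room temperature on GloSensor-loaded HEK293 cells stably carrying hNpr1 and the pGS-40F cGMP biosensor. Stimulation uses hNppA at 0.1 nM final; luminescence is taken at baseline and 20 min post-agonist.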
GPT2 inh – Primary qHTS assay for inhibitors of Glutamate pyruvate transaminase 2 (GPT2); Recombinant GPT2, coupled pyruvate oxidase/HRP Amplex Red fluorescence; Potency, µM (doses to about 57.7 µM), actives largely listed as inhibitors; Alanine aminotransferase 2 (Homo sapiens), Q8TD30; 0.25% of 100,000 active; note: nearly all actives have a fitted effect of over 60% in size
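Recombinant GPT2 (10ng/uL) with 250uM a-KG and 2mM L-alanine, 30 min at room temperature, in HEPES pH 7.5 buffer. Pyruvate detected by pyruvate oxidase/HRP/Amplex Red fluorescence after 30 min in the dark; AOA (50uM) as positive control.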
Of the large screens only hits and unclear results are named; the others gave an inactive call. The list is not random: actives were taken first. Their share in the collection is about 10%. Unless noted, calls come from the whole dose curve; as a rule, active = well fitted curve in the direction sought with a large enough effect; inconclusive = small, poorly fitted or top-dose-only effect, or another doubt; inactive = no such curve, though single readings can be large; an effect the other way counts as inactive or inconclusive.

Cc1ccc(OCCC2CCN(C(=O)CCn3nc(C)cc3C)C2)cc1 (configuration not stated)	NIH3T3 tox inconclusive, HEK cytotox 50.1µM, hNpr1 antagonist inconclusive
O=S(=O)(c1ccccc1F)N1CCC(OCc2noc(C3CCCO3)n2)CC1 (configuration not stated)	HEK cytotox inconclusive (no result: FLuc inh, hNpr1 antagonist)
COCCc1noc(-c2nc(-c3ccccc3F)no2)n1	FLuc inh 28µM
CCc1nc2c(c(-c3ccc(Cl)cc3)n1)CN(Cc1ccc(C(F)(F)F)cc1)CC2	NIH3T3 tox inconclusive, HEK cytotox 89.1µM
Cc1ccc(C(=O)N2CCN(c3ccc4nnc(C5CC5)n4n3)CC2)cc1	none (no result: FLuc inh, hNpr1 antagonist, GPT2 inh)
O=C(CCc1conc1-c1ccccc1F)NCc1cccc(Br)c1	NIH3T3 tox inconclusive
CCCC1=Nc2cc(C(=O)NCCCN3CCCCC3CC)ccc2Sc2ccc(C)cc21 (configuration not stated)	NIH3T3 tox 7.1µM, HEK cytotox inconclusive
O=C(NCc1cccnc1)c1ccc2c(c1)n(Cc1ccccc1)c(=O)c1ccnn12	none
CC(C)C(=O)Nc1cc(C2CCCC2)nn1C	none (no result: FLuc inh, hNpr1 antagonist)
c1ccc(-c2cc(CC3(NCc4ccco4)COC3)no2)nc1	none
COCCNC(=O)c1cc(-c2ccc(OC)cc2)nc2c1cnn2C	NIH3T3 tox inconclusive, HEK cytotox inconclusive (no result: FLuc inh, hNpr1 antagonist)
COCc1nc(-c2ccc(OC3CCN(C(=O)NCc4ccc(F)cc4)C3)cc2)no1 (configuration not stated)	NIH3T3 tox inconclusive, HEK cytotox inconclusive, hNpr1 antagonist inconclusive
O=C(Nc1ccccc1)N1CCCC(C(=O)N2CCC(c3ccccc3)CC2)C1 (configuration not stated)	NIH3T3 tox inconclusive, HEK cytotox inconclusive (no result: FLuc inh, hNpr1 antagonist)
Cc1nn(-c2ccc(F)cc2)c(Oc2ccccc2F)c1CCC(=O)NCC1CC1	NIH3T3 tox inconclusive, HEK cytotox 50.1µM
CNC(=O)c1cc(C2CC2)nc2c1c(C1CCN(C(=O)Cc3ccccc3)CC1)nn2C	HEK cytotox 89µM (no result: FLuc inh, hNpr1 antagonist, GPT2 inh)
C#CCNC(=O)c1cc(-c2ccc([S+](C)(=O)[O-])cc2)c2cccn2n1	NIH3T3 tox inconclusive, HEK cytotox inconclusive (no result: FLuc inh, hNpr1 antagonist)
O=C(NCc1ccncc1)c1ccc(Cn2ccn3nc4c(c3c2=O)CCCC4)cc1	NIH3T3 tox inconclusive, HEK cytotox inconclusive
COc1ccc(-c2cnc3[nH]cc(CC(=O)NCc4cccnc4)c3c2)cc1OC	NIH3T3 tox 15.8µM, HEK cytotox inconclusive
COc1cccc(CN2CCCCCNC(=O)CC2c2ccccc2)c1 (configuration not stated)	NIH3T3 tox inconclusive, HEK cytotox inconclusive
CN(C)c1cccc(C(=O)NC2CCN(c3cc(-c4ccc(F)cc4)[nH]n3)CC2)c1	NIH3T3 tox inconclusive, HEK cytotox inconclusive, FLuc inh 35µM, hNpr1 antagonist inconclusive
NCc1cccc(-c2cc(F)cc(F)c2)c1	NIH3T3 tox 89.1µM, HEK cytotox inconclusive (no result: FLuc inh, hNpr1 antagonist)
O=C(NCc1cccc(Cl)c1)c1cc2c(s1)CCN(C(=O)c1ccccc1)C2	NIH3T3 tox inconclusive, HEK cytotox inconclusive, hNpr1 antagonist inconclusive
CCN(Cc1ccncc1)C(=O)[C@@H]1CCCN(Cc2ccccc2)[C@@H]1COC	none (no result: FLuc inh, hNpr1 antagonist)
Cc1ccc(OCC(=O)N2CC(Oc3ccc(-c4nc(-c5ccccc5)no4)cc3)C2)cc1	FLuc inh inconclusive
CCCC1CN(Cc2cccc(F)c2)C(=O)c2ccc(C)nc2O1 (configuration not stated)	NIH3T3 tox inconclusive, HEK cytotox 50µM (no result: FLuc inh, hNpr1 antagonist, GPT2 inh)
CN(Cc1ccccc1)C(=O)c1ccnc(-c2nnc3ccc(Nc4ccccc4)nn23)c1	NIH3T3 tox inconclusive, HEK cytotox 20µM, hNpr1 antagonist inconclusive
OC(c1nc(Nc2cccc(Cl)c2)n[nH]1)C1CC1 (configuration not stated)	NIH3T3 tox inconclusive, FLuc inh 45µM
Cc1ccc([S+](=O)([O-])N2CCCC(C(=O)N3CCC(N4Cc5cccn5C4=O)CC3)C2)cc1 (configuration not stated)	NIH3T3 tox inconclusive, HEK cytotox 44.7µM (no result: FLuc inh, hNpr1 antagonist)
CC1(O)CCCN(c2ccc(-c3nc(CCCc4ccccc4)no3)cn2)C1 (configuration not stated)	NIH3T3 tox inconclusive, HEK cytotox 32µM, FLuc inh 35µM, hNpr1 antagonist inconclusive
N#Cc1ccc(CN2C[C@@H]3C(=O)N(CCN4CCc5ccccc5C4)C(=O)[C@@H]3C2)cc1	NIH3T3 tox inconclusive, HEK cytotox inconclusive
COc1ccccc1-c1[nH]nc2ncc(C(=O)NCc3ccccc3)nc12	HEK cytotox inconclusive
CN1C[C@H](C(=O)Nc2cccc(F)c2)C[C@H]1c1cccc(C(F)(F)F)c1	NIH3T3 tox 50µM, HEK cytotox 63µM
C[S+](=O)([O-])NC1CCN(c2nc3ncccc3o2)C1 (configuration not stated)	none (no result: FLuc inh, hNpr1 antagonist)
O=S(=O)(c1ccc(F)cc1)N1CCC(Oc2ccc(-c3noc(C4CC4)n3)cc2)C1 (configuration not stated)	NIH3T3 tox inconclusive, HEK cytotox 28.2µM, hNpr1 antagonist inconclusive
COc1ccccc1-c1cnc(Nc2cccnc2)c2c1CCO2	NIH3T3 tox inconclusive, HEK cytotox 79µM, FLuc inh inconclusive, hNpr1 antagonist inconclusive
O=C(C1CCC1)N1CCC[C@H](n2c(=O)n(CC3CC3)c3cccnc32)C1	NIH3T3 tox inconclusive, HEK cytotox inconclusive (no result: FLuc inh, hNpr1 antagonist)
CCn1nc(C)c(-c2cc(C(=O)N3CCC(CCOc4ccccc4OC)C3)no2)c1C (configuration not stated)	NIH3T3 tox inconclusive, HEK cytotox 44.7µM
C[S+](=O)([O-])NCc1nnc2n1C(C(=O)NCc1ccccc1F)CC2 (configuration not stated)	none (no result: FLuc inh, hNpr1 antagonist)
O=C(Cc1c[nH]c2ncc(-c3ccccc3)cc12)Nc1ccc(C(F)(F)F)cc1	NIH3T3 tox inconclusive, HEK cytotox 63µM
O=C(CCCOc1ccccc1)N1CCCC2(CCC(=O)N(CC3CC3)C2)C1 (configuration not stated)	NIH3T3 tox inconclusive
O=C(NCc1cccs1)c1nc2sccn2c1-c1cccnc1	NIH3T3 tox inconclusive (no result: FLuc inh, hNpr1 antagonist)
CC1(COc2cccnc2)COc2ccc(C(=O)Nc3ccc4[nH]ccc4c3)cc2N1 (configuration not stated)	NIH3T3 tox 89µM, HEK cytotox inconclusive, FLuc inh 40µM
O=C1Nc2ccc(-c3ccccc3)cc2C(=O)N2CC[C@H](NS(=O)(=O)c3cccs3)[C@@H]12	NIH3T3 tox 20µM, HEK cytotox inconclusive
COc1ccc(-n2nc(C)c([C@@H]3C=C[C@@H](NCc4ccc(F)cc4)C3)c2C)cc1	NIH3T3 tox 32µM, HEK cytotox 28µM, FLuc inh 25µM, hNpr1 antagonist inconclusive
O=C(c1nc2c(o1)CCN(Cc1ccc3c(c1)CCO3)CC2)N1CCOCC1	HEK cytotox inconclusive
